Read-out in experiment [1]: Interferon-inducible T-cell alpha chemoattractant (ITAC), CXCL11 (gene 6373)
Briefly: BSK_BE3C_ITAC: BioMAP Diversity Plus: BE3C Assay for Interferon-inducible T-cell alpha chemoattractant (ITAC) Biomarker Activity (AID 2284279). To be noted: primary human bronchial epithelial cells. The procedure, abridged:
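The assay measures I-TAC levels by ELISA in human primary bronchial epithelial cell cultures 24 hours after chemical treatment. Values reflect signal increase over the DMSO baseline.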

Read-out in experiment [2]: Interleukin-8 (IL8), CXCL8 (gene 3576)
Description: BSK_BE3C_IL8: BioMAP Diversity Plus: BE3C Assay for Interleukin-8 (IL8) Biomarker Activity (AID 2284280). To be noted: primary human bronchial epithelial cells. In a few lines: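 Primary human bronchial epithelial cells (BE3C system) exposed 24 h; IL-8 measured by ELISA and fitted in positive direction versus DMSO. Overt cytotoxicity assessed by SRB total-protein staining in parallel cultures.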

Read-out in experiment [3]: Epidermal growth factor receptor (EGFR), EGFR (gene 1956)
Description: BSK_BE3C_EGFR: BioMAP Diversity Plus: BE3C Assay for Epidermal growth factor receptor (EGFR) Biomarker Activity (AID 2284281). To be noted: primary human bronchial epithelial cells. In a few lines: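 Human primary bronchial epithelial cells (BE3C system) dosed with chemicals; EGFR measured by ELISA at 24 h, fitted in the positive direction relative to DMSO. Cytotoxicity tracked in parallel cultures by SRB total-protein staining.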

Read-out in a further experiment: KRT18 (gene 3875)
Description: BSK_BE3C_Keratin818: BioMAP Diversity Plus: BE3C Assay for Keratin 818 Biomarker Activity (AID 2284282). The settings on record: primary human bronchial epithelial cells. In a few lines:
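Chemicals are added to human lung bronchial epithelial primary cells (BE3C system) and incubated 24 h. Keratin 8/18 is then measured by ELISA, with parallel SRB total-protein staining gauging overt cytotoxicity.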

Read-out in experiment [4]: Matrix Metallopeptidase 9 (MMP9), MMP9 (gene 4318)
Description: BSK_BE3C_MMP9: BioMAP Diversity Plus: BE3C Assay for Matrix Metallopeptidase 9 (MMP9) Biomarker Activity (AID 2284283). The settings on record: primary human bronchial epithelial cells. The procedure, abridged:
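MMP9 is measured by ELISA after a 24 h compound exposure of primary human bronchial epithelial cultures. Parallel SRB staining gives overt cytotoxicity. Values fitted in the positive direction against DMSO.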

Read-out in experiment [5]: Plasminogen activator inhibitor-1 (PAI1), SERPINE1 (gene 5054)
Description: BSK_CASM3C_PAI1: BioMAP Diversity Plus: CASM3C Assay for Plasminogen activator inhibitor-1 (PAI1) Biomarker Activity (AID 2284284).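 Further: PAI-1 protein level measured by ELISA 24 h after dosing.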 To be noted: primary human coronary artery smooth muscle cells.

Read-out in experiment [6]: Monocyte Chemoattractant Protein-1 (MCP1), CCL2 (gene 6347)
Briefly: BSK_hDFCGF_MCP1: BioMAP Diversity Plus: hDFCGF Assay for Monocyte Chemoattractant Protein-1 (MCP1) Biomarker Activity (AID 2284285). To be noted: primary human foreskin fibroblasts. In a few lines:
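Human foreskin fibroblasts (hDFCGF system) were exposed to compound and secreted MCP-1 was measured by ELISA after 24 hours. Activity was fitted relative to DMSO. Cytotoxicity was checked by SRB total-protein staining in parallel cultures.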

Read-out in experiment [7]: Intercellular Adhesion Molecule 1 (ICAM1), ICAM1 (gene 3383)
Briefly: BSK_hDFCGF_ICAM1: BioMAP Diversity Plus: hDFCGF Assay for Intercellular Adhesion Molecule 1 (ICAM1) Biomarker Activity (AID 2284287). To be noted: primary human foreskin fibroblasts. In a few lines: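 Primary human foreskin fibroblasts (hDFCGF system) dosed with chemical; ICAM-1 quantified by ELISA at 24 h relative to DMSO. Parallel SRB total-protein staining to assess overt cytotoxicity.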

Read-out in experiment [8]: TIMP metallopeptidase inhibitor 2 (TIMP2), TIMP2 (gene 7077)
Description: BSK_hDFCGF_TIMP2: BioMAP Diversity Plus: hDFCGF Assay for TIMP metallopeptidase inhibitor 2 (TIMP2) Biomarker Activity (AID 2284289). To be noted: primary human foreskin fibroblasts. In a few lines: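 Primary human foreskin fibroblasts in the hDFCGF system, dosed for 24 h; TIMP-2 level measured by ELISA, fitted in the positive direction against DMSO; cytotoxicity checked in parallel by sulforhodamine B total protein staining.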

Read-out in experiment [9]: Thrombomodulin, THBD (gene 7056)
Briefly: BSK_LPS_Thrombomodulin: BioMAP Diversity Plus: LPS Assay for Thrombomodulin Biomarker Activity (AID 2284296). To be noted: primary human HUVEC with PBMC. The procedure, abridged: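 Human umbilical vein endothelial cells co-cultured with PBMC and stimulated with LPS; cell-surface thrombomodulin measured by ELISA 24 hours after compound. Gain or loss versus DMSO; cytotoxicity checked by SRB staining in parallel cultures.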

In general, AC50 refers to the midpoint of the concentration-response curve, whichever way the signal moves.

SMILES strings stand for the structures. A structure can be active in one record and inactive in another. Active and inactive are the calls of the source. How the source made its calls: active means hit-call score of the fitted dose curve at least 0.9, where 1 is the maximum; inactive means score below 0.9.

Take `CC[Si](OC(C)=O)(OC(C)=O)OC(C)=O`: the outcome (in experiment [1]; in [2]; in experiment [3]; with KRT18 (gene 3875); in [4]; in [5]) was inactive. The result in experiment [6], in [7], in experiment [8] and in [9] was inactive. Also, in experiment [4], the AC50 was 6.87 µM (active).

Take `COc1cc(C=O)ccc1OC(=O)C(C)C`: the outcome (in experiment [1]; in experiment [2]; in experiment [3]; with KRT18 (gene 3875); in experiment [4]; in [5]) was inactive. Further, the result in experiment [6], in [7], in experiment [8] and in experiment [9] was inactive.

As to `OC1OC[C@@H](O)[C@H](O)[C@H]1O` (stereo partly specified), the result (in experiment [1]; in experiment [2]; in experiment [3]; in the experiment with KRT18 (gene 3875); in experiment [4]; in experiment [5]) was inactive. Further, the outcome in experiment [6], in [7], in experiment [8] and in experiment [9] was inactive.

In the case of `Cc1cc(C2(c3cc(C)c(O)cc3C)OS(=O)(=O)c3ccccc32)c(C)cc1O`, the result (in [1]; in experiment [2]; in experiment [3]; with KRT18 (gene 3875); in experiment [4]; in [5]) was inactive. Besides, the result in experiment [6], in [7], in experiment [8] and in experiment [9] was inactive.

Consider `C[C@H]1C[C@@H]2[C@H]([C@@H](O)C[C@@]3(C)[C@H]2CC[C@]3(O)C(=O)CO)[C@@]2(C)C=CC(=O)C=C12`, for which the result (in [1]; in experiment [2]; in experiment [3]; in the experiment with KRT18 (gene 3875); in experiment [4]; in experiment [5]) was inactive. For the same compound, the result in experiment [6], in experiment [7], in experiment [8] and in [9] was inactive.

With `OC[C@H]1O[C@H](O[C@]2(CCl)O[C@H](CCl)[C@@H](O)[C@@H]2O)[C@H](O)[C@@H](O)[C@H]1Cl`, the result (in experiment [1]; in [2]; in experiment [3]; in the experiment with KRT18 (gene 3875); in [4]; in experiment [5]) was inactive. Besides, the result in experiment [6], in experiment [7], in experiment [8] and in experiment [9] was inactive.

Turning to `NCCNCCN`, the result (in [1]; in experiment [2]; in experiment [3]; with KRT18 (gene 3875); in experiment [4]; in experiment [5]) was inactive. Moreover, the result in [6], in [7], in experiment [8] and in experiment [9] was inactive.

With `CC(=O)OCCC(C)CC(C)(C)C` (stereo unspecified), the outcome (in [1]; in [2]; in experiment [3]; with KRT18 (gene 3875); in experiment [4]; in [5]) was inactive. The result in [6], in experiment [7], in experiment [8] and in experiment [9] was inactive.

As for `C=CCOC(=O)CCC1CCCCC1`, the result (in experiment [1]; in experiment [2]; in [3]; with KRT18 (gene 3875); in [4]; in [5]) was inactive. Further, the outcome in [6], in [7], in experiment [8] and in experiment [9] was inactive.

For `Nc1cc([N+](=O)[O-])ccc1O`, the result (in experiment [1]; in experiment [2]; in experiment [3]; with KRT18 (gene 3875); in experiment [4]; in experiment [5]) was inactive. In addition, the outcome in experiment [6], in [7], in experiment [8] and in experiment [9] was inactive.

Consider `CCC(=O)OCc1ccccc1`, for which the result (in [1]; in experiment [2]; in [3]; in the experiment with KRT18 (gene 3875); in [4]; in experiment [5]) was inactive. In addition, the result in experiment [6], in [7], in experiment [8] and in experiment [9] was inactive.

On to `CC(=O)[C@H]1CC[C@H]2[C@@H]3CC=C4C[C@@H](O)CC[C@]4(C)[C@H]3CC[C@]12C`, for which the result (in [1]; in [2]; in experiment [3]; with KRT18 (gene 3875); in [4]; in experiment [5]) was inactive. For the same compound, the outcome in experiment [6], in experiment [7], in experiment [8] and in [9] was inactive.

The values are drawn from PubChem BioAssay (EPA / NIEHS).
